PubChem BioAssay (EPA / NIEHS)
Active and inactive are the calls of the source. Rule for the calls: active = hit-call score of the fitted dose curve at least 0.9, where 1 is the maximum; inactive = score below 0.9. Peptide text beside a SMILES is read from it.

test: ATG_FoxO_CIS: Attagene CIS-FACTORIAL HepG2 Assay for human Forkhead box O (FoxO) (AID 2282943); settings: HepG2 Attagene cis-reporter, FoxO element, mRNA; actives raise or lower the signal
In short: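 Read-out: fluorescence of 6-FAM-labelled reporter cDNA fragments resolved by capillary electrophoresis. Transiently transfected HepG2 cells were dosed for 24 h; activity fitted in both directions relative to DMSO controls.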

SMILES | outcome | AC50
O=S(=O)(O)c1ccc(N=Nc2c(O)ccc3ccccc23)cc1 | inactive | 
CC1(C)[C@@H]2CC[C@@]1(C)C(=O)C2 | inactive | 
Cc1ccc(C)c(OCCCC(C)(C)C(=O)O)c1 | inactive | 
COc1ccc(C(=O)/C(Br)=C\C(=O)O)cc1 | inactive | 
C/C=C/C=C/CCCCCCCO | inactive | 
CCCCCCCCCCCC(C)=O |  | 171 µM (active)
CC(=O)OCC=C(C)C | inactive | 
CCCC=C(C=O)CC | inactive | 
CCc1cccc(C)c1N | inactive | 
CCCCCCCCCCCCC | inactive | 
COCC(=O)O | inactive | 
CCC1COC(=O)O1 (centres undefined) | inactive | 
CCCC1CCCC(=O)O1 (centres undefined) | inactive | 
C[Si](C)(C)N[Si](C)(C)C | inactive | 
CCCC(CC)c1ccccc1 (centres undefined) | inactive | 
CC(=O)OC1CCCCC1 | inactive | 
CC1CC(=O)CC(C)(C)C1 (centres undefined) | inactive | 
CC(C)(C)NC(=O)[C@H]1CC[C@H]2[C@@H]3CC[C@H]4NC(=O)C=C[C@]4(C)[C@H]3CC[C@]12C | inactive | 
CCC1(C)C(=O)N(Cl)C(=O)N1Cl (centres undefined) |  | 29.8 µM (active)
CC/C=C\CCOC(=O)c1ccccc1O | inactive | 
CN1CCN(C)CC1 | inactive | 
CC(C)OC(=O)c1ccccc1 | inactive | 
COC(=O)[C@H](Cc1ccccc1)NC(=O)[C@@H](N)CC(=O)O (H-Asp-Phe-OMe) | inactive | 
C=CCCCCCCCCC=O | inactive | 
c1ccc(-c2nc3ccccc3[nH]2)cc1 | inactive | 
CC(=O)/C=C/C1C(C)=CCCC1(C)C (centres undefined) | inactive | 
C=C(C)C1CC=C(C)CC1 (centres undefined) | inactive | 
CCCCCCCCC(CO)CCCCCC (centres undefined) | inactive | 
O=C(O)c1ccc2c(c1)C(=O)OC2=O | inactive | 
